WRN inhibitor = blocks human WRN helicase; WRN helicase unwinding, fluorescent forked duplex, kinetic; Potency, µM (series often up to 114 µM), most hits filed as inhibitors; 0.46% of 360,000 active; Q14191; further: nearly all actives have a fitted effect of over 55% in size
Target sequence (Q14191 whole entry, looked up): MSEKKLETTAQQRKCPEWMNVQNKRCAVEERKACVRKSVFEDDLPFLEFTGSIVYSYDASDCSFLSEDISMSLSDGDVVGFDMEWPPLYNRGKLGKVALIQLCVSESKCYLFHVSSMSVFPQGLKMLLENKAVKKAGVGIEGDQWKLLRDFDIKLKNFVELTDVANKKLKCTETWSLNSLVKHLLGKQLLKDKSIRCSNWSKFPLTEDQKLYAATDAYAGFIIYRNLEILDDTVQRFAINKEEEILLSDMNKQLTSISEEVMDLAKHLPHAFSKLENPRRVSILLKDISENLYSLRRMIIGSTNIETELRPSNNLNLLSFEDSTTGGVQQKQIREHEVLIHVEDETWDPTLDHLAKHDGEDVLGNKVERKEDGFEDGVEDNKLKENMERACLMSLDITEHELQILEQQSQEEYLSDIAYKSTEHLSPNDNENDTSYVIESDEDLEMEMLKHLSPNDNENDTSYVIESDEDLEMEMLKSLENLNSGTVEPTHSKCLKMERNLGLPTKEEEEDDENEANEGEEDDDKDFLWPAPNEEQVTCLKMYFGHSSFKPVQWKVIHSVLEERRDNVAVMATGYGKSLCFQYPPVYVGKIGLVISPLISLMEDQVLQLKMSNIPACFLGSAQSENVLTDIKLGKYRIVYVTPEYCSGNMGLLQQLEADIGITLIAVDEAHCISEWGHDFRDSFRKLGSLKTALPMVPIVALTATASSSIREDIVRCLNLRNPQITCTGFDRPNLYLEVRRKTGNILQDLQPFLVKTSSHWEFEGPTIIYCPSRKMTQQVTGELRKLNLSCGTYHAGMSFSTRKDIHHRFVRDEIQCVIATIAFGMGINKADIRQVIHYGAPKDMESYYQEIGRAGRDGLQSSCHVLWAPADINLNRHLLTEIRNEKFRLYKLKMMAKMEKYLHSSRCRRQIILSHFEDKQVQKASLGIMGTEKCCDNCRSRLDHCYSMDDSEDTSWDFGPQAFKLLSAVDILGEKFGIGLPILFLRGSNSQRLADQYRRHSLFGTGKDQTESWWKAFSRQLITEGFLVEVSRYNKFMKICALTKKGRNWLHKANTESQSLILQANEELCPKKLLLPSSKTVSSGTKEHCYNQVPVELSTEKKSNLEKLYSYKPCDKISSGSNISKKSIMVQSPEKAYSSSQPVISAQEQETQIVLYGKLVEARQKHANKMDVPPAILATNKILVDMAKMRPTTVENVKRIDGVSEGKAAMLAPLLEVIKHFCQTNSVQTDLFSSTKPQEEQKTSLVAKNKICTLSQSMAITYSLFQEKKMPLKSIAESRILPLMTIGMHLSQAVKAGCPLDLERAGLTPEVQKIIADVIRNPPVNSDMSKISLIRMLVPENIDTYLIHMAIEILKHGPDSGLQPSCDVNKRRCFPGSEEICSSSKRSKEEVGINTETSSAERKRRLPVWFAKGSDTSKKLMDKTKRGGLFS
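WRN at 20 nM final was preincubated with compound for 15 min at room temperature; reaction started with 100 nM forked duplex oligonucleotide carrying fluorophore and quencher plus 2 mM ATP (final). Unwinding followed kinetically by red fluorescence (ex 525/em 598 nm).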
Pol iota inh = blocks human DNA polymerase iota activity; Pol iota fluorescent replication assay, 10 min; Potency, µM (series often up to 115 µM), usual class: inhibitors; AID 588590; 1% of 390,000 active
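Fluorescent replication assay read twice, at 0 min and 10 min after adding 50 nM (final) substrate. Enzyme (10 nM) and compounds were first incubated 15 min at room temperature; enzyme-free buffer wells were negative controls.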
POLB inh = DNA polymerase beta (human) inhibition; Pol beta primer extension/strand displacement, fluorescence kinetic; Potency, µM (top dose mostly 114 µM), hits mostly inhibitors; 1.3% of 340,000 active; P06746
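Human Pol beta at 10 nM; strand-displacement substrate 50 nM final. Compound exposure 15 min at room temperature before start, reaction 10 min at room temperature.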
Pol kappa inh-1 = DNA polymerase kappa (human) inhibition. Q9UBT6. purified Pol kappa, fluorescent DNA synthesis assay, 10 min. Potency, µM (doses to about 107 µM), usual class: inhibitors. 0.53% of 400,000 active. AID 588579
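Enzyme at 10 nM met test compounds for 15 min at room temperature. Substrate addition (50 nM final) began the reaction, which was monitored by fluorescence at 0 and 10 min.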
Pol eta inh-1 = inhibitors of human DNA polymerase eta | Q9Y253 | 1.2% of 390,000 active | Potency, µM (series often up to 114 µM), hits mostly inhibitors | recombinant Pol eta, fluorescent DNA replication assay
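Pol eta (10 nM) was preincubated with compounds for 15 min at room temperature, after which fluorescent replication substrate (50 nM final) was added to start the reaction. Fluorescence was read kinetically at 0 and 10 min.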
TbPGK inh = TbPGK inhibition, hit validation; shares compounds with Pol kappa inh-1; 79% of 500 active; TbPGK coupled GAPDH assay, Kinase-Glo luminescence; Potency, µM (top dose mostly 57.5 µM), most hits filed as inhibitors; AID 686980; further: nearly all actives have a fitted effect of over 65% in size
Pol iota confirm = Confirm cherry-picked inhibitors of human polymerase iota. shares compounds with Pol kappa inh-1. Pol iota primer extension, TAMRA/BHQ fluorescence. Potency, µM, most hits filed as inhibitors. 77% of 1,500 active
Pol kappa inh-2 = Pol kappa (human) inhibition, cherry-pick confirmation; shares compounds with Pol eta inh-1; purified Pol-kappa, fluorescent strand-displacement substrate; Potency, µM, usual class: inhibitors; 76% of 920 active
Pol eta inh-2 = confirmation of human DNA polymerase eta inhibitors; shares compounds with Pol eta inh-1; Pol eta primer extension, TAMRA/BHQ fluorescence, 10 min; Potency, µM, most hits filed as inhibitors; 64% of 2,600 active
Numbers stand for hits; [ ] = remark or other dose. The list is not random: actives were taken first. Their share in the collection is about 2.3%. The call rests on the fitted dose curve; in most records, active means well fitted curve in the direction sought with a large enough effect; inconclusive means small, poorly fitted or top-dose-only effect, or another doubt; inactive means no such curve, though single readings can be large; an effect the other way counts as inactive or inconclusive.

Results for Cc1cc(O)c(C(C)C)cc1N=Cc1cc([N+](=O)[O-])ccc1O ?
WRN inhibitor: inactive; Pol iota inh: inconclusive; POLB inh: inactive; Pol kappa inh-1: inactive; Pol eta inh-1: inactive

How did O=[N+]([O-])c1ccc(NN=Cc2cccc3ccccc23)cc1 do in these assays?
WRN inhibitor: inactive; Pol iota inh: inactive; Pol kappa inh-1: inactive; Pol eta inh-1: inactive

Results for CC(CS(=O)(=O)c1ccc2c(c1)NC(=O)CS2)C(=O)NCc1ccccc1Cl (centres undefined) ?
WRN inhibitor: 39.8µM; Pol iota inh: 44.7µM; POLB inh: 100µM; Pol kappa inh-1: inconclusive; Pol eta inh-1: 17.8µM; TbPGK inh: 1.83µM; Pol iota confirm: inconclusive; Pol eta inh-2: 33.8

How did COc1cc(/C=C2\SC(=O)N(Cc3ccc(F)cc3)C2=O)cc([N+](=O)[O-])c1O do in these assays?
WRN inhibitor: inactive[11.6 µM]; Pol iota inh: inactive; POLB inh: inactive; Pol kappa inh-1: inactive; Pol eta inh-1: 50.1µM; Pol iota confirm: 84.4; Pol kappa inh-2: 26.7; Pol eta inh-2: 75.7

What do the screens show for `CCCCc1cc2c(cn1)=C(OC(=O)c1cnc3ccccc3n1)C(C)(OC(=O)CC)C(=O)C=2` (centres undefined)?
WRN inhibitor: inactive; Pol iota inh: inactive; POLB inh: inactive; Pol kappa inh-1: inactive; Pol eta inh-1: inactive

What do the screens show for `C/C=C1\COC(C(=O)NC)(C(F)(F)F)C=C1C=C1CCCCC1` (centres undefined)?
Pol iota inh: inactive; Pol kappa inh-1: inactive

How did Oc1ccc(-c2csc(-c3cccnc3)n2)cc1O do in these assays?
WRN inhibitor: inconclusive; Pol iota inh: 28.2µM; POLB inh: inconclusive; Pol kappa inh-1: 31.6µM; Pol eta inh-1: 25.1µM; Pol iota confirm: 84.4; Pol eta inh-2: inconclusive

Results for Cc1ccc(NC(=O)CCC(=O)c2ccc(Cl)s2)nc1 ?
WRN inhibitor: inactive; Pol iota inh: inconclusive; Pol kappa inh-1: inconclusive; Pol eta inh-1: 40µM; Pol kappa inh-2: inconclusive

Results for Cc1ccccc1/C=C/c1nc2ccccc2c(=O)[nH]1 ?
WRN inhibitor: inconclusive; Pol iota inh: inconclusive; POLB inh: 22.4µM; Pol kappa inh-1: inconclusive; Pol eta inh-1: inconclusive; Pol iota confirm: 47.4; Pol eta inh-2: 84.9

What do the screens show for `CC1(OC(=O)c2cccs2)C(=O)C=C2C=C(C3CC3)OC=C2C1=O` (centres undefined)?
WRN inhibitor: inactive[11.6 µM]; Pol iota inh: inconclusive; Pol kappa inh-1: inactive; Pol eta inh-1: inconclusive

How did O=C(O)c1ccc(CSc2nc3ccc(NC(=O)c4ccccc4C(=O)O)cc3s2)cc1 do in these assays?
WRN inhibitor: inconclusive; Pol iota inh: inconclusive; POLB inh: inactive; Pol kappa inh-1: inactive; Pol eta inh-1: 25.1µM; Pol iota confirm: inconclusive; Pol kappa inh-2: 84.4; Pol eta inh-2: inconclusive

Results for CC(/C=C/C(=O)NO)=C\[C@@H](C)C(=O)c1ccc(N(C)C)cc1 ?
Pol kappa inh-1: inactive[19.4 µM]

What do the screens show for `Cc1cc(NC(=O)CSc2nc(-c3cccnc3)ccc2C#N)no1`?
WRN inhibitor: inactive; Pol iota inh: inactive; POLB inh: inactive; Pol kappa inh-1: inactive; Pol eta inh-1: inactive

Results for O=C(NCCc1ccccc1)[C@@H]1CC=C[C@@H]2CCN(C3CC3)C(=O)[C@@H]21 ?
Pol iota inh: inactive; Pol kappa inh-1: inactive

How did Cc1cccc2cc(C(c3nnnn3C(C)(C)C)N(Cc3ccco3)CC3CCCO3)c(=O)[nH]c12 (centres undefined) do in these assays?
WRN inhibitor: 1.68µM; Pol iota inh: 15.8µM; POLB inh: 31.6µM; Pol kappa inh-1: 44.7µM; Pol eta inh-1: 7.94µM; TbPGK inh: 1.83µM; Pol iota confirm: 16.8; Pol eta inh-2: 19

What do the screens show for `O=[N+]([O-])c1ccc(Nc2ccccc2)c2nonc12`?
WRN inhibitor: inactive; Pol iota inh: inactive; POLB inh: inactive; Pol kappa inh-1: inactive; Pol eta inh-1: inactive

How did O=C(CN1C(=O)N/C(=C\c2cccn2-c2cccc(C(=O)O)c2)C1=O)Nc1ccc(Cl)cc1 do in these assays?
Pol iota confirm: 59.7; Pol eta inh-2: inconclusive

Results for COc1cc(/C=C2\C(=O)NN(c3ccccc3)C2=O)cc([N+](=O)[O-])c1O ?
WRN inhibitor: inconclusive; Pol iota inh: 12.6µM; POLB inh: 12.6µM; Pol kappa inh-1: inconclusive; Pol eta inh-1: 12.6µM; Pol iota confirm: 37.7; Pol eta inh-2: 26.9

What do the screens show for `O=c1ccc2c(-c3ccccc3)c3ccc(O)cc3oc-2c1`?
WRN inhibitor: 15.8µM; Pol iota inh: 31.6µM; POLB inh: 7.94µM; Pol kappa inh-1: inconclusive; Pol eta inh-1: 39.8µM; Pol iota confirm: 33.6; Pol kappa inh-2: 2.99; Pol eta inh-2: 10.7

Results for COc1ccc(Cl)c2sc(NC(=O)c3ccc(S(=O)(=O)N4CCOCC4)cc3)nc12 ?
Pol iota inh: inactive; POLB inh: inactive; Pol kappa inh-1: inactive; Pol eta inh-1: inactive

Results for COc1ccc(S(=O)(=O)Nc2ccc3c(c2)CCCN3S(=O)(=O)c2ccc(C)cc2)cc1F ?
Pol iota inh: inactive; POLB inh: inactive; Pol kappa inh-1: inactive; Pol eta inh-1: inactive

What do the screens show for `Cc1cc(/C=C2\SC(=S)NC2=O)c(C)n1C`?
WRN inhibitor: inconclusive; Pol iota inh: inconclusive; POLB inh: 39.8µM; Pol kappa inh-1: 79.4µM; Pol eta inh-1: 28.2µM; Pol iota confirm: 67; Pol kappa inh-2: 16.8; Pol eta inh-2: 37.9

How did Cc1ccc(CCNC(=O)c2ccc(CSCc3ccccc3C)o2)cc1 do in these assays?
Pol iota inh: inconclusive; POLB inh: inactive; Pol kappa inh-1: inactive; Pol eta inh-1: inactive

How did CC(C)CCNC(=O)c1ccc2c(c1)NC(=O)C(CS(=O)(=O)Cc1ccc(F)cc1)N2 (centres undefined) do in these assays?
Pol iota inh: inactive; POLB inh: inactive; Pol kappa inh-1: inactive; Pol eta inh-1: inconclusive; Pol iota confirm: inconclusive

How did Cc1c(-n2cc(C(=O)c3cc(F)ccc3O)cc(C#N)c2=O)c(=O)n(-c2ccccc2)n1C do in these assays?
WRN inhibitor: inactive; Pol iota inh: inactive; POLB inh: inactive; Pol kappa inh-1: inactive; Pol eta inh-1: inactive

From PubChem
